Assay outcomes as filed in PubChem BioAssay.
In the library only some 7.5% were active in any assay of this set; here they are far more common.
Luc counter: counter-screen: inhibitors of Kinase-Glo firefly luciferase; Q27757; Kinase-Glo luciferase, ATP luminescence, 8 min; Potency, µM (series often up to 38.3 µM), for the others: at the top dose activity change, negative = inhibition, actives largely listed as inhibitors; 0.28% of 200,000 active; AID 1379; further: on the % scale 0 is the no-effect control and ±100 the full control effect; nearly all actives have a fitted effect of over 60% in size
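Compounds were added to a substrate mix at pH 7.2 (50 mM imidazole, 10 uM ATP, within the enzyme's linear range), followed by Kinase-Glo detection reagent; luminescence was measured after 8 minutes at ambient temperature.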
ELG1 genotoxic: inducers of genotoxicity in HEK293T ELG1-luciferase cells; HEK293T ELG1-luciferase reporter, luminescence, 16 h; Potency, µM (series often up to 46 µM), for inactives: at the highest dose activity change, positive = activation, most hits filed as activators; 1.3% of 330,000 active; AID 504466; further: % of control where 0% means no effect; nearly all actives have a fitted effect of over 60% in size
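ELG1-luciferase HEK293T cells, 2,000/well; compound pinned in; 16 hr, 37 °C, 5% CO2; ONE-Glo, 30 min RT; luminescence on CCD imager.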
FLuc modulator: counter-screen for miR-21 project: firefly luciferase inhibitors or activators. P08659. purified FLuc, Km substrates, luminescence inhibition. Potency, µM (highest dose often 57.5 µM), for inactives: at the top dose activity change, negative = inhibition, hits mostly inhibitors. 6.9% of 360,000 active. AID 588342;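 further: plate controls were vehicle for no effect and reference inhibitor for full effect; nearly all actives have a fitted effect of over 55% in size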
Target sequence (P08659 whole entry, looked up): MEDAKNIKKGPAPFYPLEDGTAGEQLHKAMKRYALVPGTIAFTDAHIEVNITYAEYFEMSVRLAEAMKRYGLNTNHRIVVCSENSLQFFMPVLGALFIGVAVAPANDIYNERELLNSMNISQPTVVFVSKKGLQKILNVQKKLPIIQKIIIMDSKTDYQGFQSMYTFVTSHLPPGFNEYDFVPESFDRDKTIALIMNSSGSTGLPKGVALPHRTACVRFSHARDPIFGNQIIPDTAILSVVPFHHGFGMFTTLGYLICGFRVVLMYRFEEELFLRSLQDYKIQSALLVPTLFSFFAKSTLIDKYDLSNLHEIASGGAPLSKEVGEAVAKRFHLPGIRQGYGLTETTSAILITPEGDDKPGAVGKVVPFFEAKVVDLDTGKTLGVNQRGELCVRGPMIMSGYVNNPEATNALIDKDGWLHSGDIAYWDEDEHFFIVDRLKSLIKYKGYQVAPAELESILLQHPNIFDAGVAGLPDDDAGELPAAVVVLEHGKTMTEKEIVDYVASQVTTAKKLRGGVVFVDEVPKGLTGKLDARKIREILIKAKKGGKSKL
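Biochemical qHTS of compounds, final roughly 60 µM downward over six points, against 10 nM purified firefly luciferase using Km concentrations of substrates (10 uM D-luciferin, 10 uM ATP) in Tris acetate pH 7.5 buffer; luminescence output.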
NPC1 promoter act: activates the NPC1 promoter | Potency, µM (doses to about 9.22 µM), inactives show at the highest dose activation, hits mostly activators | Huh7 NPC1 promoter luciferase reporter, 24 h | AID 485313 | 2.4% of 320,000 active; further: % of control where 0% means no effect; nearly all actives have a fitted effect of over 60% in size
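Stable NPC1-promoter luciferase Huh7 line; cpd (DMSO) 24 h, 37 °C, 5% CO2; Amplite luciferase reagent 10 min RT; luminescence readout. qHTS format.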
Rab9 promoter act: Rab9 promoter activation. 2.8% of 320,000 active. Huh7 Rab9 promoter-luciferase reporter, luminescence, 24 h. Potency, µM (titrated, usually from 9.22 µM), for the others: at the top dose activation, negative = inhibition, actives largely listed as activators; further: % of control where 0% means no effect; nearly all actives have a fitted effect of over 60% in size
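Steps: seed 1500 Huh7 Rab9-luc cells per well, rest 2 h at 37 °C; add compound in DMSO; incubate 24 h; add luciferase reagent, 10 min ambient; read luminescence.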
SMN2 splice enh: increases expression of the SMN2 splice variant; HEK293 SMN2-luciferase splicing reporter, luminescence, 30-36 h; Potency, µM (top dose mostly 46.1 µM), inactives show at the highest dose activity change, positive = activation, usual class: activators; 2.8% of 210,000 active; AID 1458; further: % of control where 0% means no effect; nearly all actives have a fitted effect of over 55% in size
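HEK293 cells carry an SMN2 minigene-luciferase reporter in which exon 7 inclusion puts luciferase in frame. Cells were seeded at 2000 cells/well, attached for 10-12 hours, then exposed to compounds for 30-36 hours at 37C before ONE-Glo luminescence.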
An asterisk follows results filed as active; ? = inconclusive; . = no result given; [ ] = another dose, or the depositor's remark. The call rests on the fitted dose curve; in most records, active means well fitted curve in the direction sought with a large enough effect; inconclusive means small, poorly fitted or top-dose-only effect, or another doubt; inactive means no such curve, though single readings can be large; an effect the other way counts as inactive or inconclusive. Potency means the concentration at half of the fitted maximal effect.

SMILES	Luc counter	ELG1 genotoxic	FLuc modulator	NPC1 promoter act	Rab9 promoter act	SMN2 splice enh
CCOc1ccc(N=C2NC(=O)S/C2=C\c2ccc(Cl)cc2)cc1	-2.2%	0.2%	1.8%	0.5%	-3.0%	9.0%
Cc1ccc(CN2CC(C(=O)Nc3cc(C)ccn3)CC2=O)cc1 (stereo unspecified)	.	16.4µM*	12µM*	0.0%	-0.2%	.
CCOC(=O)c1sc(NC(=O)c2cc3ccccc3o2)nc1C	-4.4%	14.0%	2.39µM*	-42.1%	-17.0%	11.2µM*
Cc1c(C(=O)N2CCCCC2)oc2ccc(Br)cc12	.	?	21.3µM*	?	?	.
O=C(CSc1nnc(NC(=O)c2ccco2)s1)Nc1ccccc1Cl	.	1.8%	?	2.3%	4.2%	.
C(=N\N=C\c1ccccn1)/c1ccccn1	.	-1.5%	12µM*	0.4%	-1.9%	.
Cc1ccc(NS(=O)(=O)c2ccc(C(=O)NCc3cccnc3)cc2)cc1	.	?	21.3µM*	17.0%	7.2%	.
CCCCC(=O)Nc1sc2c(c1C(N)=O)CCC2	-2.9%	?	21.3µM*	21.0%	?	?
COc1ccc(C(=O)N/N=C(/C)c2cccc(NC(=O)c3ccccc3F)c2)cc1	.	6.0%	3.79µM*	?	23.9%	.
CC1CCc2sc(C(=O)NC3CCCCC3)cc2C1 (stereo unspecified)	.	?	?	1.78µM*	3.55µM*	.
O=C(O)c1ccccc1NC(=O)c1ccccc1Nc1ccccc1	.	-6.6%	16.9µM*	4.7%	-2.6%	.
CCc1ccccc1NC(=O)C(=O)NCC(c1cccnc1)N1CCc2ccccc21 (stereo unspecified)	.	.	-2.4%	.	.	.
O=C(Nc1ccc(NC(=O)C2CCCCC2)cn1)c1ccco1	.	0.651µM*	1.69µM*	0.708µM*	0.447µM*	.
O=C(COc1ccccc1)Nc1nc(-c2cccs2)cs1	-0.1%	6.9%	?	6.9%	-1.0%	-10.3%
Cc1ccc(-n2ncc3c(=O)n(CC(=O)N(C)C)cnc32)cc1C	.	14.8%	?	21.3%	29.6%	.
COc1ccccc1NC(=O)N1CCC(NC(=O)C(Cc2ccccc2F)NC(C)=O)CC1 (stereo unspecified)	.	0.5%	1.3%	-2.5%	-0.1%	.
COc1ccc(CCNC(=O)CSc2nc3sc(C(=O)O)c(C)c3c(=O)[nH]2)cc1OC	.	0.8%	0.3%	2.0%	4.4%	.
CCS(=O)(=O)NCc1cn2c(C)csc2n1	-5.2%	3.2%	-1.2%	5.3%	-3.8%	2.4%
CC(NC(=O)c1cccc(NC(=O)c2nsc3ccccc23)c1)c1ccccc1 (stereo unspecified)	.	.	3.79µM*	.	.	.
Cc1ccsc1/C=N/Nc1cccc(C(=O)O)c1	-26.4%	?	0.107µM*	3.16µM*	0.0032µM*	0.1µM*
CC(C)(C)c1ccc(C(=O)N/N=C/c2ccccn2)cc1	.	?	9.53µM*	21.8%	25.9%	.
CC(=O)c1cccc(NC(=O)CCc2c(C)nc3c(-c4ccc(F)cc4)c(C)nn3c2C)c1	.	.	-2.9%	.	.	4.1%
CCN1C(=O)[C@H]2[C@@H](c3ccc(OC)cc3)N3C(=O)CN(CCOC)C(=O)[C@@]3(Cc3ccccc3)[C@H]2C1=O	.	1.1%	-0.7%	1.5%	-0.1%	.
COc1ccccc1OCc1ccc(C(=O)N(C)C)o1	-7.4%	17.6%	?	1.7%	-7.9%	?
O=C(O)c1ccc(Nc2nc(-c3cc4ccccc4oc3=O)cs2)cc1O	0.8%	8.5%	4.78µM*	7.8%	2.0%	1.0%
SMILES	Luc counter	ELG1 genotoxic	FLuc modulator	NPC1 promoter act	Rab9 promoter act	SMN2 splice enh
Cc1ccc(/C=N/NC(=O)c2cccs2)o1	-3.6%	14.0%	16.9µM*	15.6%	1.6%	9.1%
COC(=O)C1=C(C)NC2=C(C(=O)c3ccccc32)C1c1cccc(OC)c1 (stereo unspecified)	.	3.9%	-3.0%	-0.9%	14.0%	.
O=C(Nc1nnc(S(=O)(=O)N2CCOCC2)s1)c1ccc(F)cc1	.	2.4%	-5.9%	2.9%	15.4%	.
CCOC(=O)CCCNC(=O)CSc1nnc(-c2ccccc2)c(-c2ccccc2)n1	.	-2.2%	0.9%	-3.6%	-0.6%	.
O=C(CSc1nc2cc(C(=O)NC3CCCC3)ccc2c(=O)n1CC1CCCO1)c1ccc(F)cc1 (stereo unspecified)	.	.	0.8%	.	.	.
CNc1ncnc2c1cnn2-c1ccc(C)c(C)c1	.	.	10.7µM*	.	.	.
CC(C)Cc1ccc(C(=O)NCCOc2ccccc2)o1	.	3.26µM*	0.953µM*	0.316µM*	0.794µM*	.
Cc1cc(C)c(-n2c(SCc3nc4ccccc4s3)n[nH]c2=O)c(C)c1	.	-4.2%	2.7%	-8.4%	-1.1%	.
COc1cccc(C(=O)COC(=O)c2cc(-c3cccs3)nc3ccccc23)c1	.	.	-17.0%	.	.	-0.3%
CCOC(=O)c1cc2c(ccc3ccccc32)oc1=O	-7.0%	4.6%	?	-1.3%	-4.6%	.
Cc1ccc(-c2noc(CCC(=O)Nc3ccc(F)cc3Cl)n2)cc1	.	.	2.0%	.	.	16.3%
O=C(O)c1ccc(Nc2nc(-c3ccccc3)cs2)cc1	2.9%	-2.2%	0.675µM*	0.398µM*	0.398µM*	2.51µM*
Cc1ccc(C(=O)N=c2sccn2C)cc1S(=O)(=O)N1CCOCC1	.	?	?	3.98µM*	1.41µM*	.
CC1=C/C(=C(/c2cc(C)c(O)c(Br)c2)c2ccccc2S(=O)(=O)O)C=C(Br)C1=O	.	-11.5%	15.1µM*	-8.9%	-3.0%[1.84 µM]	.
COc1ccccc1CNC(=O)c1ccc(Br)o1	3.1%[39.9 µM]	3.4%	-5.1%	-2.5%	-11.3%	-24.7%
CCCn1c(=O)n(-c2cc(Cl)c(OC)cc2OC)c(=O)c2c3c(sc21)CN(C(C)=O)CC3	.	.	3.8%	.	.	18.0%
CCOC1OC(=O)C(Cl)=C1Nc1cc(C)ccc1C (stereo unspecified)	-0.3%	14.9%	2.6%	-1.1%	-1.3%	-28.6%
O=C(NNC(=S)NC(=O)c1ccco1)c1ccc(NC(=O)c2ccccc2)cc1	-0.4%	-6.2%	?	-1.0%	-5.6%	-27.4%
CCN(CC(=O)Nc1c(F)cccc1F)C(=O)c1ccc(N2CCCCC2)c([N+](=O)[O-])c1	.	9.0%	-0.9%	1.3%	-2.6%	.
N#Cc1ccc(C(=O)Nc2ccc(Cl)c(-c3nc4cc(Cl)ccc4o3)c2)c(F)c1	.	.	-6.4%	.	.	-14.5%
COc1ncc2nc(CCc3ccccc3)c(=O)n(C)c2n1	-1.9%	.	.	.	.	14.1µM*
CC1=C(c2ccc(C(C)C)cc2)S(=O)(=O)NC1=NCCCN1CCN(c2ccccc2F)CC1	.	.	1.5%	.	.	.
O=C(NCc1ccccc1F)C(=O)NCC(c1ccco1)S(=O)(=O)c1cccs1 (stereo unspecified)	.	.	0.0%	.	.	.
